Screening data from PubChem.
In the library only some 5.2% were active in any assay of this set; here they are far more common.
PfM18AAP inh-1 – PfM18AAP inhibitors, malaria aminopeptidase, primary screen, biochemical, QFRET, recombinant enzyme | hit rate 1.2% among 290,000 | inhibition, % at 7.35 µM | H-Glu-NHMec fluorogenic cleavage | M18 aspartyl aminopeptidase (Plasmodium falciparum 3D7);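 active = inhibition above the campaign mean inhibition over all tested compounds plus 3 SD, cut at about 28% in these data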;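 note: 0% = plate median of test compound wells and 100% = 2 mM ZnCl2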
CR mimetic SO – reduction of superoxide in aged yeast, primary screen, HTS; superoxide response (% of plate mean), % at 10 µM; hit rate 0.18% among 330,000; AID 2690, 2010; S. cerevisiae aged cells, superoxide DHE fluorescence; stronger effect = lower value;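 active = superoxide response under a set limit, about three screen SD below normal, cut at about 65% in these data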;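 note: yeast aged for seven days with compound at 30 °C before DHE staining; 100% = average MFI of all compound-treated wells on the plate with controls excluded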
A3A deaminase – APOBEC3A ssDNA deaminase inhibitors, primary screen, selectivity assay for APOBEC3G inhibitor project, biochemical, FAM/TAMRA oligo cleavage fluorescence; DNA dC->dU-editing enzyme APOBEC-3A (Homo sapiens), P31941; inhibition, % at 20 µM; hit rate 0.41% among 330,000; recombinant A3A, FAM/TAMRA ssDNA deamination fluorescence;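 active = at least 40% inhibition at 20 µM here, with at most 30% in a related deaminase screen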;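 note: plate controls were A3A with DMSO for no effect and wells lacking A3A enzyme for full effect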
Target sequence (P31941 whole entry, looked up): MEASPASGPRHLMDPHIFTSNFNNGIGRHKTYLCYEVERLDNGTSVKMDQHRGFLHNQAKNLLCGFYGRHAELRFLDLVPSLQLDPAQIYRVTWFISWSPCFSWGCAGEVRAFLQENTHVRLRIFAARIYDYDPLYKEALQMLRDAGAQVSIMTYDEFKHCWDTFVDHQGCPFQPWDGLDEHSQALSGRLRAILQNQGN
ALR H2O2 inh – inhibitors of human ALR sulfhydryl oxidase, primary screen, biochemical, H2O2 detection, HRP-luminol luminescence, single point; FAD-linked sulfhydryl oxidase ALR (Homo sapiens), P55789; inhibition, % (no concentration beside the values); purified ALR, DTT oxidation; hit rate 3.8% among 290,000; AID 485317, 2010;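 active = mean replicate inhibition above about 79%, with every replicate also reaching it, limit read from the data; inconclusive = only one of the two criteria met; inactive = mean below limit and not every replicate reaching it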
Target sequence (P55789 whole entry, looked up): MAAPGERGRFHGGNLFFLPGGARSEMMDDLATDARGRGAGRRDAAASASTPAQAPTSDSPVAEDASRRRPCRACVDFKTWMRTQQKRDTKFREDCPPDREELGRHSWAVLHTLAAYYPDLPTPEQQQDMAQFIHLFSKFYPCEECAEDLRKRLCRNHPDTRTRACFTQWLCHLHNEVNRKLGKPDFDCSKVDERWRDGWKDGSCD
NRP1-CendR mod – modulators of CendR peptide binding to NRP-1, primary screen, biochemical, fluorescence polarization, uHTS; hit rate 0.85% among 360,000; inhibition, % at 25 µM; FAM-RPARPAR peptide binding to NRP-1; Neuropilin-1 (Homo sapiens), O14786;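 active = inhibition or corrected inhibition above about 18%, plus a signal ratio from 0.5 to 1.5, limit read from the data, passing the limit was not always enough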
APOBEC3G inh – APOBEC3G DNA deaminase inhibitors, primary screen, biochemical, fluorescence, single-stranded DNA substrate, uHTS; recombinant A3G, ssDNA deamination FAM/TAMRA fluorescence; DNA dC->dU-editing enzyme APOBEC-3G (Homo sapiens), Q9HC16; AID 493012, 2011; inhibition, % at 20 µM; hit rate 0.28% among 330,000;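 active = inhibition of at least 40% at 20 µM, with no more than 30% in the related APOBEC3A deaminase screen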;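 note: plate controls were DMSO wells with A3G for no effect and wells lacking A3G enzyme for full effect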
PfM18AAP inh-2 – PfM18AAP inhibitors, malaria aminopeptidase, confirmation, biochemical, QFRET, recombinant enzyme, triplicate. shares compounds with PfM18AAP inh-1. H-Glu-NHMec fluorogenic cleavage. inhibition, % at 7.35 µM. hit rate 28% among 2,400. AID 2170, 2009;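 active = mean inhibition over replicate wells above the hit cutoff set for the earlier primary screen, cut at about 29% in these data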;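 note: 0% = median of test compound wells and 100% = 2 mM ZnCl2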
CTSL1 confirm – cathepsin L1 inhibitors, retest, confirmation, counter-screen for PFM18AAP inhibitor project, biochemical, QFRET, triplicate; purified cathepsin L1, Z-Leu-Arg-MCA fluorescence; shares compounds with PfM18AAP inh-1; 2,400 tested, under 10 active; AID 2178, 2009; inhibition, % at 5.96 µM;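 active = average inhibition across replicates above the hit cutoff set in the earlier primary screen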;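 note: 0% = median of test compound wells and 100% = Z-Phe-Ala-diazomethylketone 1 µM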
* hit, by the source's call; ? = inconclusive; nt = not tested or not shown.

SMILES	PfM18AAP inh-1	CR mimetic SO	A3A deaminase	ALR H2O2 inh	NRP1-CendR mod	APOBEC3G inh	PfM18AAP inh-2	CTSL1 confirm
CN1CCN(c2cccc3c2S(=O)(=O)N[C@H](Cc2ccccc2)CO3)CC1	nt	nt	nt	nt	-6	nt	nt	nt
CCCCCCOc1ccc(C(=O)NCCCn2ccnc2)cc1	-3	97	-1	-3	0	-7	nt	nt
O=c1c(-n2cncn2)c[nH]n1-c1cccc(Cl)n1	67*	118	-2	19	18*	1	-14	-7
c1ccc(Cn2ccnc2SCc2nnc(-c3ccccc3)o2)cc1	-11	97	0	1	10	-8	nt	nt
COc1ccccc1N1CC(C(=O)Nc2nc(C)cs2)CC1=O (stereo not given)	nt	87	-2	nt	0	-1	nt	nt
Cc1ccc([N+](=O)[O-])cc1-c1[nH]c(-c2ccc(O)c(O)c2)nc1-c1ccccc1	73*	104	-2	97*	-2	-3	74*	0
CC1CCN(c2ccc(/C=N\Nc3nncn3N)cc2[N+](=O)[O-])CC1	53*	127	nt	-30	-4	nt	-18	-4
N#Cc1c2n(c(=S)n(-c3ccccc3[N+](=O)[O-])c1=O)CCCCC2	35*	117	0	-1	-7	-5	-45	-5
O=C1c2ccccc2C(=O)C1c1ccccn1	-3	103	-3	5	-9	-7	nt	nt
COc1cc(-c2nc3ccccn3c2NCC2CCCO2)ccc1O (stereo not given)	32*	90	2	99*	-14	-3	34*	1
S=C(Nc1ccccc1)Nn1cnnc1	65*	100	-6	nt	12	23	61*	5
Cc1cccc(Nc2nc3c(s2)CCCC3)c1	32*	92	nt	96*	-2	nt	-9	-1
COc1cc(-c2cc(O)c(-c3ccc4ccccc4n3)c(=O)[nH]2)cc(OC)c1OC	nt	nt	nt	nt	101	nt	nt	nt
O=C(Nc1cccc(Cl)c1Cl)Nn1cnnc1	84*	112	-1	-14	-2	-1	77*	-3
CCc1ccc(-c2nc(CSCC(=O)NCc3ccco3)c(C)o2)cc1	8	nt	nt	nt	-7	nt	nt	nt
CC(=O)N1CCc2cc(S(=O)(=O)NCCC(=O)Nc3cccc(C)c3)ccc21	4	104	0	-5	1	-3	nt	nt
O=c1c2ccccc2nc2n1CCC2	46*	210	-4	1	-21	-6	17	-10
Nc1c(C(=O)NCCc2ccccc2)sc2nc(N3CCOCC3)c3c(c12)CCCC3	37*	115	0	nt	7	-4	-17	-3
Cc1cc(C)cc(C(O)c2ncc(-c3ccc(Cl)cc3)[nH]2)c1 (stereo not given)	nt	nt	nt	nt	-16	nt	nt	nt
CCOC1CCCc2oc(-c3ccc(N(C)C)cc3)c(C(=O)OC)c21 (stereo not given)	nt	nt	nt	nt	7	nt	nt	nt
N#CC1=C2SCN(c3ccc(F)cc3)CN2C(=O)CC1c1cccc(F)c1 (stereo not given)	27	84	8	4	-43	35	nt	nt
Cc1ccc(/C=C(\NC(=O)c2ccc(C)cc2)c2nc(=S)[nH][nH]2)cc1	2	96	-4	-33	-1	-6	nt	nt
CCN(CC)S(=O)(=O)c1ccc(N2CCOCC2)c(NC(=O)COc2ccccc2)c1	-2	102	0	3	-6	-6	nt	nt
S=C(Nc1cccc(Cl)c1Cl)Nn1cnnc1	82*	105	-1	-5	11	-1	82*	-1
O=C(O)CCc1ccc(-c2ccccc2)n1-c1ccc(C(=O)O)cc1	5	103	-3	1	-6	-6	nt	nt
SMILES	PfM18AAP inh-1	CR mimetic SO	A3A deaminase	ALR H2O2 inh	NRP1-CendR mod	APOBEC3G inh	PfM18AAP inh-2	CTSL1 confirm
COc1ccc(N2CCN(C(=O)CCCn3c(=O)[nH]c4ccsc4c3=O)CC2)cc1	2	94	-3	65	9	-5	nt	nt
OCCCc1ccc(O)c(O)c1	45*	99	0	20	4	14	27	3
O=C(Nn1cnnc1)c1ccccc1-c1ccccc1	56*	94	1	10	-1	-1	64*	-6
Cc1cc(=O)[nH]c(SCC(=O)Nc2ccccc2C#N)c1C#N	38*	108	5	-2	-21	-3	-48	-3
Oc1ccccc1C=NC(c1ccccc1)C(O)c1ccccc1 (stereo not given)	-4	103	-3	-23	-5	-5	nt	nt
COc1ccc(/C=C2\SC(=S)N(N3C(=O)CCC3=O)C2=O)cc1O	32*	106	3	31	36*	-2	-41	4
Oc1ccc(Br)cc1CNc1cccc2cccnc12	46*	96	-5	nt	-8	-4	-3	103*
Cc1ccc(NC(=O)CSCC(=O)N(C)Cc2ccc(Cl)c(Cl)c2)cc1	nt	117	-4	nt	-16	-6	nt	nt
C/C(=N\NC(=O)Cc1c(C)[nH][nH]c1=O)c1ccc(Cl)c(Cl)c1	-4	87	6	18	6	0	nt	nt
CCOCC(=O)Nc1nc2ccc(OCC)cc2s1	1	92	-3	47	6	-2	nt	nt
O=C(NN1C(=O)/C(=C/c2cccs2)SC1=S)c1ccncc1	3	111	-3	-34	-11	-9	nt	nt
CSc1nsc(SC)c1C(=O)Nc1ccc(Cl)cc1	1	102	5	-1	-11	0	nt	nt
Cc1cc(/C=N/NC(=O)CC#N)c(C)n1-c1ccc([N+](=O)[O-])cc1	34*	90	-2	10	-1	-6	-50	-7
CNC[C@H](O)c1ccc(O)c(O)c1	54*	106	16	60	-1	-2	66*	-8
CCn1c(=O)n(CC)c2cc(N3CCCC3)c(NC(=O)c3ccccc3F)cc21	23	133	-5	nt	6	-5	nt	nt
Cc1csc(SCC(=O)Nc2cc(F)ccc2C)n1	nt	nt	nt	nt	-3	nt	nt	nt
O=C1c2ccccc2C(=O)N1/N=C/c1ccc(O)c(O)c1	57*	103	1	99*	6	-9	68*	5
